Results as given in PubChem BioAssay (NCI).
About 83,000 compounds went through this panel and 20% of them were active in at least one assay; those are over-represented in the sample as a whole.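 Compound tested at a single concentration for 48 hours in 96-well plates; a percent growth value below 10 was scored as active.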 A number with no mark means an inactive call. Activity calls are given as the source filed them.

Experiments:
Assay in all cases: NCI-60 one-dose screen, 48 h (100 = growth as untreated, 0 = no growth, -100 = all killed)
Conditions in all cases: 10 µM unless noted
[1] = tested on: NCI-H23 lung
[2] = tested on: NCI-H226 lung
[3] = tested on: NCI-H322M lung
[4] = tested on: HOP-62 NSCLC
[5] = tested on: NCI-H460 lung
[6] = tested on: HOP-92 NSCLC
[7] = tested on: NCI-H522 lung
[8] = tested on: A549/ATCC NSCLC
[9] = tested on: 786-0 renal
[10] = tested on: COLO 205 colon
[11] = tested on: DU-145 prostate
[12] = tested on: K-562 leukemia
[13] = tested on: MALME-3M melanoma
[14] = tested on: MDA-MB-231 breast
[15] = tested on: RXF 393 renal
[16] = tested on: SF-268 CNS
[17] = tested on: SF-295 CNS
[18] = tested on: SF-539 CNS
[19] = tested on: UACC-257 melanoma
[20] = tested on: M14 melanoma

O=C(Nc1cccc(NC(=O)C2CCCCC2)c1)c1ccccn1
growth [1]: 88.3%
growth [2]: 106%
growth [3]: 89.2%
growth [4]: 100%
growth [5]: 114%
growth [6]: 112%
growth [7]: 89.9%
growth [8]: 102%
growth [9]: 95%
growth [10]: 117%
growth [11]: 103%
growth [12]: 85.2%
growth [13]: 91%
growth [14]: 104%
growth [15]: 125%
growth [16]: 95.7%
growth [17]: 97.9%
growth [18]: 98.1%
growth [19]: 108%
growth [20]: 91.7%

C/C(=C(\c1ccc(OCCN2CCCCCC2)cc1)c1ccc(OC(=O)Cc2ccccc2)cc1)c1ccc(Cl)cc1
growth [1]: 48.5%
growth [2]: 91.2%
growth [3]: 73.5%
growth [4]: 7.91% (active)
growth [5]: -60.1% (active)
growth [6]: 49.5%
growth [7]: 38.8%
growth [8]: 31.7%
growth [9]: -42% (active)
growth [10]: -79.7% (active)
growth [11]: 62.3%
growth [12]: -35.1% (active)
growth [13]: 22.6%
growth [14]: 35.1%
growth [15]: 21.1%
growth [16]: 49%
growth [17]: 3.77% (active)
growth [18]: 46.9%
growth [19]: 5.81% (active)
growth [20]: -53.1% (active)

CCN1C(=S)N(CC)C2C1NC(=S)N2/N=C/C=C/c1ccccc1OC (stereo not given)
growth [1]: 24.1%
growth [2]: 57%
growth [3]: 45.2%
growth [4]: 39.2%
growth [5]: 6.8% (active)
growth [6]: 74.6%
growth [7]: -11.3% (active)
growth [8]: 17.7%
growth [9]: 35.6%
growth [10]: 10%
growth [11]: 13.9%
growth [12]: 10.2%
growth [13]: 53.5%
growth [14]: 11.5%
growth [15]: 20.4%
growth [16]: 56.4%
growth [17]: 12.4%
growth [18]: -18.5% (active)
growth [19]: 53.6%
growth [20]: 10.3%

CCOC(=O)c1c(-c2ccc(Cl)cc2)c(C#N)c2c(C#N)c(N)nn2c1N
growth [1]: 85.9%
growth [2]: 87.4%
growth [3]: 83.4%
growth [4]: 74.9%
growth [5]: 77.3%
growth [6]: 63.1%
growth [7]: 37.4%
growth [8]: 51.3%
growth [9]: 82.6%
growth [10]: 69.8%
growth [11]: 74.9%
growth [12]: 15.4%
growth [13]: 72.9%
growth [14]: 75.7%
growth [15]: 77%
growth [16]: 77.3%
growth [17]: 57.2%
growth [18]: 71.6%
growth [19]: 60.3%
growth [20]: 75.5%

CN1CCCc2cc(/C=C3/SC(=S)N(CCc4ccc(O)cc4)C3=O)ccc21
growth [1]: 94.1%
growth [2]: 88.5%
growth [3]: 95.1%
growth [4]: 101%
growth [5]: 95.1%
growth [6]: 48.3%
growth [7]: 43.8%
growth [8]: 87.3%
growth [9]: 87.6%
growth [10]: 112%
growth [11]: 85.9%
growth [12]: 27.6%
growth [13]: 96.6%
growth [14]: 81.8%
growth [15]: 94.6%
growth [16]: 76.3%
growth [17]: 99.7%
growth [18]: 84.8%
growth [19]: 93.2%
growth [20]: 78.6%

O=C(CCCCNC(=O)c1cc(=O)c(O)co1)Nc1ccccc1
growth [1]: 86.2%
growth [2]: 102%
growth [3]: 102%
growth [4]: 118%
growth [5]: 99.5%
growth [6]: 59.1%
growth [7]: -5.93% (active)
growth [8]: 104%
growth [9]: 101%
growth [10]: 67.7%
growth [11]: 104%
growth [12]: 13.3%
growth [13]: 43%
growth [14]: 99%
growth [15]: 55.5%
growth [16]: 91%
growth [17]: 102%
growth [18]: 92.5%
growth [19]: 88.7%
growth [20]: 81.5%

COc1cc(/C=C2\CN(S(=O)(=O)c3ccc(C)cc3)C/C(=C\c3cc(CN4CCCCC4)c(O)c(OC)c3)C2=O)cc(CN2CCCCC2)c1O
growth [1]: -64% (active)
growth [2]: -52.5% (active)
growth [3]: -74.4% (active)
growth [4]: -81.7% (active)
growth [5]: -72.5% (active)
growth [6]: -75.3% (active)
growth [7]: -58% (active)
growth [8]: -84.9% (active)
growth [9]: -65.4% (active)
growth [10]: -90.2% (active)
growth [11]: -88.1% (active)
growth [12]: -24.2% (active)
growth [13]: -82.4% (active)
growth [14]: -73.1% (active)
growth [15]: -72.1% (active)
growth [16]: -61.1% (active)
growth [17]: -74.7% (active)
growth [18]: -84.8% (active)
growth [19]: -89.6% (active)
growth [20]: -89% (active)

COC(=O)C1=C(C)NC(C)=C(C(=O)OCC(C)C)C1c1ccccc1[N+](=O)[O-] (stereo not given)
growth [1]: 58.4%
growth [2]: 93.1%
growth [3]: 65.4%
growth [4]: 79.1%
growth [5]: 49.5%
growth [6]: 47.3%
growth [7]: 25.4%
growth [8]: 65.4%
growth [9]: 59%
growth [10]: 91.1%
growth [11]: 50.6%
growth [12]: 18.2%
growth [13]: 86.1%
growth [14]: 55%
growth [15]: 70.2%
growth [16]: 66.6%
growth [17]: 56.9%
growth [18]: 65.6%
growth [19]: 81.6%
growth [20]: 51.1%
